Compound activity deposited in PubChem by several laboratories.
NALP3 yeast inh: blocks the NALP3 inflammasome reconstituted in yeast; Yeast reconstituted NLRP3/ASC/caspase-1, beta-gal luminescence, 24 h; inhibition, % at 10 µM; 330,000 tested, 0.39% active;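 active means inhibition of 50% or more; inactive means inhibition below 50%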
tim23-1 inh: tim23-1 yeast growth inhibition; S. cerevisiae tim23-1 growth, BacTiter-Glo luminescence, 24 h; inhibition, % at 20 µM; 330,000 tested, 1.3% active; AID 463212;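 active means growth inhibition of the mutant yeast at or above 50%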;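 further: temperature-sensitive mutant grown at 25 °C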
tim10-1 inh: inhibits growth of tim10-1 mutant yeast; 330,000 tested, 2.2% active; inhibition, % at 20 µM; AID 463190; S. cerevisiae tim10-1 ts strain growth, BacTiter-Glo, 24 h;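 active means inhibition of at least 40%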;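 further: mutant grown at 25 °C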
PfHsp90 set2: growth inhibition of yeast expressing Plasmodium Hsp90; S. cerevisiae expressing PfHsp90, BacTiter-Glo ATP, 48 h; yeast lacking PDR1 and PDR3 efflux regulators; inhibition, % at 9.4 µM; 310,000 tested, 0.32% active; AID 504621;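 active means every replicate shows inhibition above about 80%, whatever the replicate mean, limit read from the data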
TIM10 inh: growth inhibitors of TIM10 yeast strain; AID 463195; S. cerevisiae TIM10 strain growth, BacTiter-Glo luminescence, 24 h; inhibition, % at 10 µM; 330,000 tested, 1.4% active;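 active means inhibition of 40% or more at the single tested concentration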;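 further: wild-type TIM10 isogenic control strain grown at permissive 25 °C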
SKKanGAS inh: SKKanGAS growth inhibition; S. pyogenes SKKanGAS, kanamycin growth, BacTiter-Glo, 6 h; inhibition, % at 7.5 µM; 300,000 tested, 1.3% active; AID 1662;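 active means mean replicate score, as percent of positive control median, at least 50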;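 further: strain carries kanamycin resistance gene driven by streptokinase promoter and grows in 40 µg/ml kanamycin; loss of luminescence reflects streptokinase promoter inhibition or plain growth inhibition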
tim10-1 conf: confirmation of tim10-1 mutant yeast growth inhibitors. AID 463213. S. cerevisiae tim10-1 ts strain growth, BacTiter-Glo, 24 h. shares compounds with tim10-1 inh. 7,400 tested, 56% active. inhibition, % at 20 µM;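 active means inhibition of yeast growth at or above a set limit in either of two repeat tests at 20 µM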;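 further: tim10-1 mutant grown at permissive 25 °C to find synthetic lethal compounds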
TIM10 conf: TIM10 yeast growth inhibition, confirmed; shares compounds with TIM10 inh; S. cerevisiae tim10 strain growth, BacTiter-Glo luminescence, 24 h; inhibition, % at 10 µM; 4,600 tested, 63% active; AID 463215;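 active means inhibition of yeast growth at or above a set limit in either of two replicates at 10 µM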; further: this counterscreen used the strain with wild-type TIM10
tim23-1 confirm: confirmation of tim23-1 mutant yeast growth inhibitors. shares compounds with tim23-1 inh. S. cerevisiae tim23-1 growth, BacTiter-Glo luminescence, 24 h. inhibition, % at 20 µM. 4,400 tested, 83% active;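 active means inhibition above about 39% in either of two replicate wells at 20 µM, limit read from the data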;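 further: temperature-sensitive tim23-1 mutant grown at 25 °C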
Of the large screens only hits and unclear results are named; the others gave an inactive call (follow-up assays come after a bar, where shown). Only some compounds are listed: those with a hit (about 4.5% of all), similar ones and a draw of the others.

COc1ccc(-c2oc3cccnc3c2C#CC2(O)CCCCC2)cc1	tim23-1 inh 58, tim10-1 inh 48, TIM10 inh 41, SKKanGAS inh 57 (no result: PfHsp90 set2) | tim10-1 conf inactive | TIM10 conf inactive | tim23-1 confirm 48
COCCCN1C(=O)C(=O)/C(=C(/O)c2ccc(S(=O)(=O)N3CCCCC3)cc2)C1c1cccc(OC)c1 (configuration not stated)	none
N#C/C(=C\c1ccccn1)c1nc2ccccc2s1	tim23-1 inh 65, tim10-1 inh 83, TIM10 inh 78 | tim10-1 conf 87 | TIM10 conf 82 | tim23-1 confirm inactive
CCc1cc(C(=O)NCC(c2ccc(OC)cc2)N2CCOCC2)sc1C (configuration not stated)	none (no result: SKKanGAS inh)
Brc1ccc(C2=CC(c3cccs3)n3ncnc3N2)cc1 (configuration not stated)	tim23-1 inh 52, tim10-1 inh 50 | tim10-1 conf 38 | tim23-1 confirm 54
Cc1cc(C)n(/N=C/c2cc(Cl)cc(Cl)c2O)c(=O)c1	tim23-1 inh 61, tim10-1 inh 48 | tim10-1 conf inactive | tim23-1 confirm 72
CCN1/C(=C/c2ccc3ccccc3[n+]2CC)C=Cc2ccccc21	tim23-1 inh 84.5, tim10-1 inh 74.4, TIM10 inh 51.9, SKKanGAS inh 52.1 | tim10-1 conf 74.5 | TIM10 conf inactive | tim23-1 confirm 67.0
O=C1CCN(Cc2ccccc2)S(=O)(=O)c2c(F)cc(F)cc21	none (no result: SKKanGAS inh)
Cc1ccc(NS(=O)(=O)c2cccc(C(=O)NCC3CCCO3)c2)cc1 (configuration not stated)	none (no result: PfHsp90 set2)
O=C(Nc1ccc(-c2nc3ccccc3[nH]2)cc1)c1ccc2c(c1)OCO2	none
CC(C)(C)c1cc(-c2csc(Nc3ccccc3)[n+]2Cc2ccc(C(=O)O)cc2)cc(C(C)(C)C)c1O	tim23-1 inh 54, tim10-1 inh 46, SKKanGAS inh 115 | tim10-1 conf 57 | tim23-1 confirm 53
O=C(O)c1cnn(-c2nc(-c3ccc(Br)cc3)cs2)c1C(F)(F)F	none
Cc1c(C(=O)NCC2COc3ccccc3O2)oc2ccc(S(=O)(=O)N3CC(C)CC(C)C3)cc12 (configuration not stated)	none
CC1=CC(=O)C=C(C)C1=NOc1ccc([N+](=O)[O-])cc1	tim23-1 inh 57, tim10-1 inh 62, TIM10 inh 47 | tim10-1 conf 65 | TIM10 conf 38 | tim23-1 confirm 69
Cc1ccc(Nc2nc(=O)c3cccnc3s2)c(Br)c1	tim23-1 inh 51, tim10-1 inh 47 | tim10-1 conf 36 | tim23-1 confirm 50
O=[N+]([O-])c1cc([N+](=O)[O-])c2cc3ccccc3nc2c1	tim23-1 inh 69.2, tim10-1 inh 75.3, TIM10 inh 86.2 | tim10-1 conf 41.5 | TIM10 conf 96.8 | tim23-1 confirm 44.4
Cc1cccc(N=Cc2cc(Br)cc(Cl)c2O)c1	tim23-1 inh 73, tim10-1 inh 50 | tim10-1 conf inactive | tim23-1 confirm 84
COc1ccccc1CNC(=O)COc1cccnc1[N+](=O)[O-]	none
COc1ccc(-c2cc(C(=O)N3CCN(c4ncccn4)CC3)c3ccccc3n2)c(OC)c1	tim23-1 inh 51, tim10-1 inh 66, TIM10 inh 59 | tim10-1 conf 52 | TIM10 conf inactive | tim23-1 confirm inactive
CCCCCOc1ccc(C(O)C(CN2CCOCC2)c2ccccc2)cc1 (configuration not stated)	none
CN(C)S(=O)(=O)n1cc(/C=C(\NC(=O)c2ccccc2F)C(=O)NCCCn2ccnc2)c2ccccc21	none
COc1ccc(CN2CCN(C(=O)c3ccccc3C(=O)c3ccccc3)CC2)cc1OC	none (no result: NALP3 yeast inh, tim23-1 inh, tim10-1 inh, TIM10 inh, SKKanGAS inh)
COC(=O)[C@@H](NC(=O)N1CCN(C(=O)C2COc3ccccc3O2)CC1)C(C)C (some centres not stated)	none
Cc1ccc(/C(N)=N/OC(=O)N2c3ccccc3Sc3ccccc32)cc1	tim23-1 inh 68.5, tim10-1 inh 63.0, TIM10 inh 86.2 | tim10-1 conf 49.6 | TIM10 conf 80.2 | tim23-1 confirm 46.2
COc1ccc(S(=O)(=O)CC(=O)c2cc3cc(Br)ccc3oc2=O)cc1	tim23-1 inh 72, tim10-1 inh 62 | tim10-1 conf 50 | tim23-1 confirm 85
O=C(Nc1nccc(-c2cccs2)n1)c1ccccc1Cl	none
CC(C)=NOc1cc(NC(=O)CCl)cc([N+](=O)[O-])c1	tim23-1 inh 66, tim10-1 inh 52 | tim10-1 conf inactive | tim23-1 confirm 47
CCC1CCCCN1C(=S)NC(=O)c1cccs1 (configuration not stated)	none
O=C(NCCSCc1ccco1)Nc1cc(Cl)cc(Cl)c1	tim23-1 inh 54, tim10-1 inh 46 | tim10-1 conf 35 | tim23-1 confirm 56
COc1ccc(-c2noc(CNS(=O)(=O)c3ccc(NC(C)=O)cc3)n2)cc1OC	none
CC(C)(C)n1ncc2c(=O)n(Cc3ccccc3Br)cnc21	none (no result: SKKanGAS inh)
O=C(OCc1nc2ccccc2[nH]1)C12CC3CC(CC(C3)C1)C2	tim23-1 inh 58, tim10-1 inh 58 (no result: PfHsp90 set2) | tim10-1 conf 51 | TIM10 conf inactive | tim23-1 confirm 43
O=C(Nc1nc2c(s1)CCc1ccccc1-2)c1ccco1	tim23-1 inh 58, tim10-1 inh 55, TIM10 inh 41 | tim10-1 conf 49 | TIM10 conf 47 | tim23-1 confirm 61
CCCNC(=O)c1nnsc1S(=O)(=O)c1ccc(Cl)cc1	tim23-1 inh 64, tim10-1 inh 75, PfHsp90 set2 105, TIM10 inh 76 (no result: SKKanGAS inh) | tim10-1 conf 66 | TIM10 conf 70 | tim23-1 confirm 63
COc1ccc(C(=O)OCC(=O)NC2CC2)cc1S(=O)(=O)Nc1ccc(C)cc1	none (no result: SKKanGAS inh)
Cc1nnc(N2C(=O)c3cccc4c([N+](=O)[O-])ccc(c34)C2=O)s1	tim23-1 inh 67, tim10-1 inh 85 | tim10-1 conf 64 | tim23-1 confirm 68
O=C1c2ccc(Oc3cccc([N+](=O)[O-])c3)cc2C(=O)N1c1ccccn1	tim23-1 inh 52, tim10-1 inh 46, TIM10 inh 62 | tim10-1 conf 54 | TIM10 conf 42 | tim23-1 confirm 65
CCC(C)c1ccc(NC(=O)CN(C)CC(=O)Nc2cccc(OC)c2)cc1 (configuration not stated)	none
CC1CN(C(=O)/C(=C/c2ccco2)NC(=O)c2ccccc2)CC(C)O1 (configuration not stated)	none
Cc1cccc(/C(N)=N/OC(=O)CCc2ccccc2)c1	tim23-1 inh 63.0, tim10-1 inh 58.9, TIM10 inh 52.6 | tim10-1 conf 52.0 | TIM10 conf 46.2 | tim23-1 confirm 45.8
